A selection: hits, their analogues and other compounds. The true share with any hit is near 12%.
BAZ2B inh: blocks human BAZ2B; AlphaScreen BAZ2B-H3K14Ac peptide displacement; actives 4.4% (n = 360,000); Q9UIF8; Potency, µM (series often up to 114 µM), for inactives: top-dose activity change, negative = inhibition, actives largely listed as inhibitors; also: % is scaled to controls: 0 for no effect and ±100 for the full control effect; nearly all actives have a fitted effect of over 60% in size
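AlphaScreen luminescence quantifies BAZ2B engagement of H3K14Ac peptide; the protein and biotinylated peptide are both at 50 nM final, buffer PBS pH 7.4 with 0.01% Tween-20, all steps at room temperature.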
JMJD2A Tudor inh: JMJD2A Tudor domain (human) inhibition; AlphaScreen JMJD2A-Tudor / H3K4me3 peptide binding; Potency, µM (top dose mostly 114 µM), for inactives: at the highest dose activity change, negative = inhibition, hits mostly inhibitors; actives 4.4% (n = 390,000); AID 504339; also: % is scaled to controls: 0 for no effect and ±100 for the full control effect; nearly all actives have a fitted effect of over 50% in size
Sfp inh: blocks B. subtilis Sfp PPTase activity. Q9F4F7. Biochemical Sfp PPTase activity, qHTS. Potency, µM, without a hit: largest response in the series, negative = inhibition, usual class: inhibitors. actives 3.5% (n = 310,000). AID 1490;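 also: the enzyme is Sfp with the accession as filed and its product quenches rhodamine fluorescence; 0% = enzyme reaction without inhibitor and -100% = no enzyme wells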
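Buffer: 50 mM Hepes-Na pH 7.6, 10 mM MgCl2, 0.01% Nonidet P-40, 0.01% BSA. Enzyme 15 nM, pre-exposed to compound 15 min; substrates then added and fluorescence change tracked over 30 min.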
G9a block: G9a (human) methyltransferase inhibition; G9a H3K9 monomethylation, AlphaScreen, 2 h; Potency, µM (highest dose often 102 µM), without a hit: at the top dose activity, negative = inhibition, hits mostly inhibitors; actives 8.8% (n = 350,000); AID 504332; also: % is scaled to controls: 0 for no effect and ±100 for the full control effect; nearly all actives have a fitted effect of over 75% in size
Target sequence (Q96KQ7 913-1193 limits assumed): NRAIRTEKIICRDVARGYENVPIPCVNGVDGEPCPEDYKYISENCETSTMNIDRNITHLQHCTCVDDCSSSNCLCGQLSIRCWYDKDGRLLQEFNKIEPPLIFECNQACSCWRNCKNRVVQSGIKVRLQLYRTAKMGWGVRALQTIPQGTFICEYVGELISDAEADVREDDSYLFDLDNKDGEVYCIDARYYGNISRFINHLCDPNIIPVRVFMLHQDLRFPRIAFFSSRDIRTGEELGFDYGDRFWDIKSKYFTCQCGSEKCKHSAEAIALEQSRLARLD
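Compounds were preincubated with 20 nM G9a for 15 min, after which biotinylated H3K9 peptide (500 nM) and SAM (20 uM) started a 2 h room-temperature reaction. Monomethylated product was quantified by antibody-based AlphaScreen chemiluminescence.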
HP1b binding inh: blocks HP1-beta chromodomain binding to methylated histone tails. P83916. AlphaScreen HP1-beta / biotin-H3K9me3 peptide binding. Potency, µM (series often up to 114 µM), for inactives: at the highest dose activity change, negative = inhibition, most hits filed as inhibitors. actives 0.56% (n = 390,000). AID 540317; also: nearly all actives have a fitted effect of over 70% in size
Target sequence (P83916 whole entry, looked up): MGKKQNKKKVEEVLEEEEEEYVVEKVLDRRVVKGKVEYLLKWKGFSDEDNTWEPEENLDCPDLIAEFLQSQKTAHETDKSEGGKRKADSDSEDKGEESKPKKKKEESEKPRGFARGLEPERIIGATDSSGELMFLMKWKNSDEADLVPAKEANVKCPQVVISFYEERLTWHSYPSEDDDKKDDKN
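HP1-beta protein (50 nM final) preincubated 30 min at room temperature with biotinylated H3(1-18)K9me3 peptide (50 nM) in PBS pH 7.4, 0.01% Tween-20, then compound added for 30 min. AlphaScreen streptavidin donor/nickel chelate acceptor beads (10 ug/mL final), 30 min dark, luminescence read.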
PLK1 PBD inh: inhibitors of human PLK1 polo-box domain binding; P53350; Plk1 PBD binding of FITC phosphopeptide, fluorescence polarization; Potency, µM, inactives show max response, negative = inhibition, actives largely listed as inhibitors; actives 2.8% (n = 360,000); also: series mostly up to about 57 µM; % is scaled to controls: 0 for no effect and ±100 for the full control effect; nearly all actives have a fitted effect of over 65% in size
Numbers without * were called inactive; ? = inconclusive; . = no result shown; ! = a repeat was not active; [ ] = another dose, or the depositor's remark. Calls follow the shape of the dose curve; as a rule, active = well fitted curve in the direction sought with a large enough effect; inconclusive = small, poorly fitted or top-dose-only effect, or another doubt; inactive = no such curve, though single readings can be large; an effect the other way counts as inactive or inconclusive. Potency is read from the fitted curve at half-maximal effect.

SMILES	BAZ2B inh	JMJD2A Tudor inh	Sfp inh	G9a block	HP1b binding inh	PLK1 PBD inh
CCCCn1c(O)c(C(C)=NCCN2CCOCC2)c(=O)[nH]c1=O	13%	-9%	21%	22µM*	35%	-2%
COc1ccccc1OCC#CCN1CCOCC1	28µM*	?	?	4µM*	71µM*	-2%
CN1[C@@H]2CC[C@H]1CC(OC1c3ccccc3CCc3ccccc31)C2 (some centres not stated)	-25%	79µM*	18%	-7%[5.15 µM]	-13%	2%
CN(C)c1ccc(P(=O)(OC2CCCCC2)C(Nc2ccccc2)c2cccnc2)cc1 (configuration not stated)	40µM*	-21%	-7%	.	-17%	-2%
O=C(COc1ccccc1)N1CCN(Cc2c[nH]c3ccccc23)CC1	.	7.9µM*	1%	13µM*	-18%	0%
O=c1c(O)c(-c2ccc(O)c(O)c2)oc2cc(O)cc(O)c12	?	?	56µM*!	13µM*	-8%	-2%
CCOC(=O)[C@]12Cc3cc4ccccc4cc3[C@H]1N(Cc1ccccc1)C(=O)c1cc(OC)ccc12	.	.	.	.	.	11µM*
Clc1cccc(N2CCNCC2)c1Cl	-1%	-2%	16%	3%[59 µM]	30%	-4%
Cn1c(O)c(C(c2ccccn2)c2c(O)n(C)c(=S)[nH]c2=O)c(=O)[nH]c1=S	50µM*	79µM*	79µM*	22%[0.0925 µM]	35%	-14%
CC(=O)c1ccc2c(c1)OCO2	-1%	-12%	0%	-46%	35%	2%
Oc1cccc[c]1[Hg][Cl]	.	.	0.14µM*	?	.	.
O=C1NC(=S)N(c2ccccc2F)C(=O)/C1=C\c1cccs1	50µM*	50µM*	11µM*	1.3µM*	-12%	7.5µM*
OC[C@@H]1[C@@H](O)[C@H](O)[C@H]2[C@@H](O)CCN21	.	.	0%	.	.	.
CNC(C)Cc1ccccc1OC (configuration not stated)	.	.	4%	6%[59 µM]	.	.
Cc1ccnc(-n2c(-c3ccccc3)nc3ccccc3c2=O)c1	0%	-3%	5%	13%[59 µM]	20%	-8%
O=C(CN1CCCCC1)c1ccc2c(c1)OCO2	-5%	-14%	13%	?	31%	-5%
COc1ccccc1N1CCN(CCc2c[nH]c3cc4c(cc23)OCO4)CC1	.	25µM*	.	.	?	4%
CCC(=O)Nc1ccccc1-c1nc2ccccc2n(C(CC)C(=O)Nc2cccc(Cl)c2)c1=O (configuration not stated)	-4%	2%	.	?	29%	.
C[N+]1(C)CCO[C@](O)(c2ccc(-c3ccc([C@]4(O)C[N+](C)(C)CCO4)cc3)cc2)C1	.	.	14%	13%[21.5 µM]	.	.
Cc1ccc(-n2c(O)c(C=NCc3ccccn3)c(=O)[nH]c2=S)cc1	-13%	3%	-17%	.	58%	-5%
CC(C)(C)c1ccc(C(=O)NC(=S)Nn2cnnc2)cc1	8%	-17%	?	32µM*	-5%	?
Cc1ccc2c(c1)CC1(CN2C)C(=O)NC(=O)N(c2ccc(C)c(C)c2)C1=O (configuration not stated)	-23%	-16%	-8%	8.9µM*	34%	-19%
O=C(NC(=O)c1c(F)cccc1F)Nc1cc(Cl)c(OC(F)(F)C(F)C(F)(F)F)cc1Cl (configuration not stated)	.	.	13%	1%[12.7 µM]	.	.
COC(=O)C(C)Oc1ccc(Cc2ncc(C(F)(F)F)cc2Cl)cc1 (configuration not stated)	80%	56%	5%	4%[2.33 µM]	117%	-7%
c1ccc(N2CC3(CCNCC3)C2)nc1	.	.	-22%	-8%[12.7 µM]	.	.
SMILES	BAZ2B inh	JMJD2A Tudor inh	Sfp inh	G9a block	HP1b binding inh	PLK1 PBD inh
CCOc1ccc(C(C)=O)cc1Cc1c(O)[nH]c(=S)[nH]c1=O	4%	89µM*	45µM*	.	?	30µM*
COc1cccc(NC(=O)Cn2c(-c3nonc3N)nc3ccccc32)c1	1%	-6%	.	-1%[59 µM]	42%	.
O=C(c1ccc2c(c1)N(Cc1ccc(F)cc1)CCS2)N1CCC2(CC1)OCCO2	?	-35%	-8%	-17%	3%	-19%
O=C(COC(=O)c1cccnc1Cl)NCCc1ccc(F)cc1	.	0%	.	.	46%	0%
CC/C(=N\NC(=O)c1ccccc1)c1c(O)n(Cc2ccccc2)c(=O)[nH]c1=O	-17%	-24%	12%	?	?	-11%
O=c1cccc2n1CC1CC2CN(Cc2c(Cl)cccc2Cl)C1 (configuration not stated)	56µM*	-36%	-7%	35µM*	8%	1%
CC(N=Cc1c(O)n(C2CC2)c(=S)[nH]c1=O)c1ccccc1 (configuration not stated)	-8%	1%	13%	-42%	37%	3%
COc1ccccc1CN1CC[C@@]2(CCCN(C(=O)Oc3ccccc3)C2)C1	.	.	-2%	6%[12.7 µM]	.	.
CC1CC(O)[C@]2(O)[C@]13CC(=O)OC[C@@]2(C)[C@@](C)(O)C(=O)C3 (some centres not stated)	.	.	4%	.	.	.
COc1ccccc1N1CCN(S(=O)(=O)c2ccc3c(c2)oc(=O)n3C)CC1	?	-16%	8%	3%[59 µM]	8%	3%
CCOc1ccc(N2C(=O)NC(=O)/C(=C/c3cnc(SC)nc3)C2=O)cc1	?	?	28µM*	8.9µM*	-38%	11µM*
CC(=O)c1ccc(OC(C)C)c(Cc2c(O)[nH]c(=S)[nH]c2=O)c1	-12%	0%	22µM*	.	26%	?
O=C(c1ccc(Cl)cc1)C1CCCN(Cc2cccc3cnccc23)C1 (configuration not stated)	-26%	-31%	6%	?	20%	-7%
COc1ccc(OCC(=O)N2CCN(Cc3c[nH]c4ccccc34)CC2)cc1	.	3.5µM*	-15%	3.5µM*	?	-6%
N[C@]1(C(=O)O)CC[C@@H](C(=O)O)C1 (racemic)	.	.	56µM*!	?	.	.
C=CCN1C(=O)NC(=O)/C(=C/c2ccc(N(C)C)c(Br)c2)C1=O	-33%	-12%	50µM*	16µM*	33%	6.7µM*
COc1cc(/C=C2\C(=O)NC(=O)N(c3ccc(C)cc3)C2=O)cc(OC)c1O	4%	-3%	35µM*	20µM*	25%	?
COc1ccc(-c2nc(CSCC(=O)N3CCN(c4ccc(F)cc4)CC3)c(C)o2)cc1	-25%	50µM*	.	-49%[59 µM]	-24%	.
O=[N+]([O-])NC1=NCCN1Cc1ccc(Cl)nc1	19%	?	-5%	.	28%	27µM*

High-throughput results deposited in PubChem by National Center for Advancing Translational Sciences (NCATS).
